The record followed here is ChEMBL document CHEMBL3988442, “University of Dundee, Small-Polar-MMV Screening Library” (2021).

Molecules are shown by their SMILES. Out of some 48,000 compounds screened, about 13,000 (27%) showed an effect of 50% or more. Some of the results follow.

The test concerns Wolbachia pipientis. Put plainly: Anti-Wolbachia Cell-Based Screen. Particulars: 5 µM. On the set-up: scale not given: in the data most compounds retested in dose-response had high values. The class given is functional.
With `COc1ccc2c(c1)C(=O)N(C)C1(CCN(C(=O)OC(C)(C)C)CC1)N2`, the “Percent Effect” value was -17.46%.
`O=C(NCC1(O)CCOc2ccccc21)Nc1ccc2c(c1)OCO2` (stereo not drawn): the “Percent Effect” value is 5.05%.
As for `CCN1CCC(CC(=O)N(C)CC(=O)c2ccc(O)cc2)CC1`, the “Percent Effect” value was -2.698%.
Take `CC(=O)N1CCC(n2nccc2-c2cnc(N(C)CCO)nc2)CC1`: the “Percent Effect” value was 107.1%.
In the case of `CCc1c(C(=O)NCC(=O)OCC2CC2)cnn1-c1ccc(C)cc1` it was -8.085%.
In the case of `CN(CCN1CCN(c2ccccc2)CC1)C(=O)Nc1ccncc1` it was -6.47%.
As to `COc1ncccc1NC(=O)N(Cc1ccc(C(N)=O)cc1)C1CC1`, the “Percent Effect” value is listed as 99.11%.
Consider `O=C(O)C(F)(F)F.O=C(c1cnccn1)N1CCN2C[C@H](OCc3ccccc3)C[C@H]2C1`, for which the “Percent Effect” value was 0.9926%.
`COc1cn(-c2ccccc2)nc1C(=O)NCCN1CCCC(C)C1` (stereo not drawn): the “Percent Effect” value came to 85.45%.
With `Cc1n[nH]cc1CNCC(c1cccc(F)c1)N(C)C` (stereo not drawn), the “Percent Effect” value amounted to -5.12%.
In the case of `CCN1CC2(CC1=O)CN(C(C)=O)CCN(C(=O)c1ccco1)C2` (stereo not drawn) it was 6.232%.
For `COc1ncc(-c2nccn2CCN(C)C)cn1`, the “Percent Effect” value is reported as -13.85%.
On to `COc1ccccc1N1CCN(C(=O)CCCS(N)(=O)=O)C(C)C1` (stereo not drawn), for which the “Percent Effect” value was -9.849%.
`Cc1ocnc1C(=O)N1CCCN(Cc2cscn2)CC1`: the “Percent Effect” value was 126.9%.
In the case of `CN(Cc1ccc(Br)s1)Cn1nc(-c2ccccc2)oc1=O` it was 38.33%; in that of `CCc1c(C)nc2ccccc2c1N1CCC(C(=O)NC)CC1`, -7.875%; in that of `O=C1NCCCCC1Sc1ccc(F)c(F)c1` (stereo not drawn), 87.86%.
In the case of `CN(Cc1ccccc1)C1(C(=O)O)Cc2ccccc2C1`, the “Percent Effect” value is on record as 1.396%.
`Cc1cc(C)n(CC(C)NC2CCN(Cc3cccc(O)c3)CC2)n1` (stereo not drawn): the “Percent Effect” value came out at -0.5082%.
As to `O=C(C1CCCN(C2CCOCC2)C1)N1CCc2ncccc2C1` (stereo not drawn), the “Percent Effect” value was determined as 101.2%.
In the case of `CN(C)c1ncc(I)c(C2CCCN2S(C)(=O)=O)n1` (stereo not drawn) it was 113.9%; in that of `Cn1cccc1CNC(=O)CCCc1nnc2ccccn12`, 14.24%; in that of `CC(=O)N1CCN(C(=O)CNc2cccc(OC(F)F)c2C)CC1`, -4.859%.
In the case of `CC(C)c1nc(C2CCCN(C(=O)CS(=O)(=O)C(C)C)C2)no1` (stereo not drawn) it was -11.89%; in that of `N#Cc1cnc(NCCCN2C(=O)COc3ccccc32)c(Cl)c1`, 9.033%.
As to `COc1ccc(OCCN(C)C(=O)NC(C)c2nncn2C)cc1` (stereo not drawn), the “Percent Effect” value was found to be 5.358%.
Take `O=C(CC1CCCCC1)NC1CCCCNC1=O` (stereo not drawn): the “Percent Effect” value was found to be 129.3%.
Take `Cc1ccc2c(ccn2CC(=O)NC[C@@H]2CCCN3CCCC[C@H]23)c1`: the “Percent Effect” value is given as 4.302%.
In the case of `O=C(NCC(=O)N1CCCc2ccccc21)c1c(O)cc(F)cc1F` it was 103.6%.
Turning to `COCCCC1CCCCN1S(=O)(=O)c1cccc(C#N)c1` (stereo not drawn), the “Percent Effect” value amounted to 99.73%.
In the case of `CCOCCCn1c(NC(=O)c2cnc(C)cn2)nc2ccccc21` it was 19.12%.
On to `CCCc1cc(C(=O)N(C)Cc2cccc3ncccc23)n(C)n1`, for which the “Percent Effect” value is reported as 20.91%.
Regarding `CN(Cc1c[nH]nc1-c1ccc(F)cc1F)Cc1nccn1C`, the “Percent Effect” value is -2.031%.
For the compound `O=C(Nc1ccccc1)c1ccc(NCc2ccccc2CO)nn1`, the “Percent Effect” value was -18.51%.
In the case of `Cc1nc(C(=O)N2CCN(c3ccc(Cl)c(Cl)c3)CC2)cs1` it was 99.9%.
In the case of `O=C(N1CCCO1)[C@@]12CCO[C@@H]1CCN(Cc1ccccc1)C2.O=C(O)C(F)(F)F`, the “Percent Effect” value is -18.43%.
In the case of `Cc1nc(NCc2ccc(C)o2)cc(C(=O)N2CCOCC2)n1` it was -3.993%; in that of `CC(NC(=O)NCc1ccc(Cl)cc1)c1ccccn1` (stereo not drawn), 9.197%; in that of `Cc1cc2cccc(C(=O)N3CC[C@](C)(O)[C@H](C)C3)c2o1`, 15.88%.
Take `CC(C)c1nc(C2CCCN2CC(=O)N2CCc3ccccc32)no1` (stereo not drawn): the “Percent Effect” value is 8.047%.
Take `CCCN1CCC(CNC(=O)C2(c3ccccc3)CCC2)C1` (stereo not drawn): the “Percent Effect” value was 94.67%.
Consider `CCCS(=O)(=O)N1CCN(CC(F)(F)F)CC1`, for which the “Percent Effect” value came to 16.36%.
In the case of `CCN(CC)Cc1ccc(C(=O)N2CCCCC2Cn2cccn2)o1` (stereo not drawn) it was -4.824%.
Regarding `CC(C)c1nc(Cn2cncn2)n(-c2ccccn2)n1`, the “Percent Effect” value amounted to -15.87%.
In the case of `O=C(OCCNc1ncccn1)c1ccc(Br)s1`, the “Percent Effect” value amounted to -22.12%.
Turning to `CN(C)c1cncc(C2CCN(CCO)CC2)n1`, the “Percent Effect” value was -9.091%.
`CC(C)CCN(C)C(=O)c1cnc2c(cnn2CC(C)C)c1`: the “Percent Effect” value is 1.745%.
In the case of `CC(CO)N(C)C(=O)c1cn(-c2ccc(Br)cc2)cn1` (stereo not drawn) it was -3.083%; in that of `CCn1cnnc1CNC(=O)N1CCC(C(=O)NC)CC1`, -5.598%; in that of `COc1ccc(NC(=O)C(C)(C)C)cc1OCc1cccnc1`, -1.901%.
For `Cc1ccc(CN2CCCn3c(nc(Cn4cncn4)cc3=O)C2)s1`, the “Percent Effect” value was -3.936%.
Regarding `Cn1ccc(C(=O)NCc2ccc(N3CCCC3)nc2)cc1=O`, the “Percent Effect” value was determined as -7.824%.
Turning to `COC1CN(C(=O)CC(C)C)CCC(=O)N(C)c2ccccc21` (stereo not drawn), the “Percent Effect” value is recorded as 94.68%.
